Our source for the growth values is PubChem BioAssay (NCI).

The structures appear in SMILES notation. The panel holds about 83,000 compounds, 20% with a hit somewhere; the sample as a whole holds those more often.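 Results are percent growth after 48 hours of single-concentration exposure. 100 means growth as in untreated cells, lower positive values show inhibition; negative values down to -100 show cell death.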 Values without a mark were called inactive. The source made the active and inactive calls. How the source made its calls: active means growth percent below 10; inactive means the rest.

Common to all, as to test: NCI-60 one-dose screen, 48 h (100 = growth as untreated, 0 = no growth, -100 = all killed)
What all share (details): 10 µM unless noted

Assay [1] deals with HCT-15 colon.
For assay [2], the system named is HT29 colon.
Assay [3] relates to SNB-75 CNS.
The test system of assay [4] is SNB-19 CNS.
The test system of assay [5] is U251 CNS.
Assay [6] deals with PC-3 prostate.
The test system of assay [7] is SK-MEL-5 melanoma.
Assay [8] concerns UACC-62 melanoma.
The subject of assay [9] is LOX IMVI melanoma.
The subject of assay [10] is SK-MEL-28 melanoma.

For `CC1(C)[C@@H](O)CC[C@]2(C)[C@H]3CC[C@@H]4[C@H]5[C@H](c6cn(-c7ccccc7)nn6)CC[C@]5(CO)CC[C@@]4(C)[C@]3(C)CC[C@@H]12`, the growth was 88.8% in assay [1]; 84.7% in [2]; 81.9% in assay [3]; 93.1% in assay [4]; 89.6% in [5]; 52.8% in assay [6]. In addition, the growth in assay [7] is 83.7%; in assay [8], 79.6%; in assay [9], 95.6%; in assay [10], 88.7%.

Turning to `COC(=O)/C=C1\SC(=Nc2cccc(OC)c2)N(CCc2c[nH]c3ccccc23)C1=O`, the growth in [1] is 39.9%; in assay [2] it was 12.2%; in [3] it was 85%; in [4] it was 72.9%; in [5] it was 53.9%; in assay [6], 40.1%. Also, the growth was 77.2% in [7], 44.1% in assay [8], 49.3% in [9] and 89.6% in assay [10].

For `COc1ccc(/C=C/C(=O)C(CC2CCC2)C(=O)/C=C/c2ccc(OC)c(OC)c2)cc1OC`, the growth in [1] is -35.4% (active); in assay [2], -51.1% (active); in assay [3], 64.7%; in assay [4], -13.1% (active); in assay [5], -68.8% (active); in assay [6] it was -8.3% (active). The growth in assay [7] is -76.6% (active); in [8] it was -65.5% (active); in assay [9] it was -75.4% (active); in assay [10], -4.06% (active).

As for `N#CC(C#N)=C1NC(c2ccccc2)=C(c2ccccc2)C(c2ccccc2Cl)=C1C#N`, the growth in assay [1] is 102%; in [2], 80.4%; in assay [3] it was 107%; in assay [4], 106%; in assay [5], 103%; in assay [6], 87.8%. Further, the growth in assay [7] is 105%; in assay [8] it was 102%; in assay [9], 91.5%; in [10], 114%.

`COc1ccc(NC(=O)c2ccc(Nc3ncnc4[nH]c(C)c(C)c34)cc2)cc1`: the growth in [1] was 103%; in [2], 103%; in [3] it was 93.5%; in [4] it was 105%; in assay [5], 101%; in [6], 109%. For the same compound, the growth is 98.6% in assay [7], 99.6% in assay [8], 104% in [9] and 102% in assay [10].

As for `CSc1cccc(NC(=O)Nc2nc3c(C)cccc3s2)c1`, the growth was 97.9% in assay [1]; 99.5% in assay [2]; 76.7% in assay [3]; 98.2% in assay [4]; 98.9% in [5]; 95.7% in assay [6]. The growth is 95.6% in assay [7], 78.3% in assay [8], 97.5% in assay [9] and 112% in assay [10].

Consider `COc1cc(NC(=O)Nc2cnc(Nc3ccc(N4CCOCC4)cc3)nc2Oc2ccc(F)cc2)cc(OC)c1`, for which the growth is 104% in [1]; 86.9% in assay [2]; 100% in assay [3]; 96% in [4]; 78.8% in [5]; 83% in [6]. The growth in [7] is 80.6%; in assay [8], 106%; in assay [9], 91%; in assay [10], 106%.

As to `N#Cc1ccc(N2Cc3cc(Cl)ccc3OC3=C2C(=O)N(Cc2ccc(F)cc2)C3=O)cc1`, the growth in assay [1] is -54.9% (active); in [2] it was -59.1% (active); in assay [3], -3.4% (active); in assay [4] it was 57.8%; in [5] it was -61.1% (active); in assay [6], 11.8%. Moreover, the growth in [7] was -33.1% (active); in [8], -41.1% (active); in [9], -93% (active); in assay [10] it was -64.1% (active).

As for `CNC(=O)c1cc(Oc2ccc3c(c2)sc2nc(-c4ccc(NC(C)=O)cc4)cn23)ccn1`, the growth in assay [1] was 53%; in [2], 34.7%; in [3], -0.726% (active); in assay [4], 55.2%; in assay [5], 40.7%; in [6] it was 36.6%. The growth in assay [7] is 31.7%; in assay [8], 46.7%; in assay [9], 60.9%; in assay [10], 70%.

As for `CC1CCCN(CCCCCOc2ccc3oc4ccc(Cl)cc4c(=O)c3c2)C1` (stereo not given), the growth in assay [1] was 2.05% (active); in [2], 4.5% (active); in [3], 82.5%; in [4], 86.4%; in assay [5], 68.2%; in assay [6], 79.8%. The growth in [7] was -14.3% (active); in [8] it was -43.1% (active); in assay [9] it was 10.9%; in assay [10], 79.9%.

As for `C#C[C@@]1(O)[C@@H](CO)O[C@@H](n2cc(I)c3c(N)ncnc32)[C@@H]1O`, the growth was 5.73% (active) in assay [1]; 2.8% (active) in assay [2]; -10.1% (active) in assay [3]; 8.06% (active) in assay [4]; -0.637% (active) in [5]; 4.04% (active) in [6]. Moreover, the growth in [7] is -9.34% (active); in assay [8], 4.29% (active); in assay [9] it was -42.3% (active); in assay [10], 43.2%.

Consider `O=S(=O)(O)c1ccc(N=NSc2ccc3ccccc3c2)cc1`, for which the growth in [1] is 104%; in assay [2], 93.8%; in assay [3], 113%; in assay [4], 105%; in assay [5], 96.9%; in assay [6] it was 81.3%. Moreover, the growth in assay [7] was 100%; in [8] it was 102%; in assay [9], 86.8%; in assay [10], 106%.

In the case of `Cc1nc2sc(C(=O)Nc3cccc(Cl)c3C)c(N)c2cc1C(C)O` (stereo not given), the growth was 16.4% in assay [1]; 1.68% (active) in [2]; 13.9% in [3]; 22.4% in assay [4]; 17.7% in [5]; 13.3% in [6]. Besides, the growth is 9.62% (active) in assay [7], 30.7% in assay [8], 29.9% in [9] and 62.1% in [10].
